The values that follow come from PubChem BioAssay (NCATS).

Inconclusive results are not listed. Activity calls are given as the source filed them. Unless noted, calls come from the whole dose curve; as a rule, active = well fitted curve in the direction sought with a large enough effect; inconclusive = small, poorly fitted or top-dose-only effect, or another doubt; inactive = no such curve, though single readings can be large; an effect the other way counts as inactive or inconclusive.

A short description of experiment [1]: Cell Viability - LYMP2-008 (AID 980). Note: % is set by controls: 0 for no effect and ±100 for the full control effect; nearly all actives have a fitted effect of over 60% in size. An outline of the steps: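 LYMP2-008 lymphoblastoid cells (2500/well) plated 5 h, then treated 24 h at 37 C in complete medium. Viability read as intracellular ATP by CellTiter-Glo luminescence after 30 min at room temperature; AC50 from Hill fits.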
Experiment [2] can be described thus: Cell Viability - LYMP2-010 (AID 981). Note: % is set by controls: 0 for no effect and ±100 for the full control effect; nearly all actives have a fitted effect of over 55% in size. In short, it runs like this: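 Human lymphoblastoid LYMP2-010 cells (2500/well) treated 24 h at 37 C in complete medium; viability read as intracellular ATP by CellTiter-Glo luminescence. AC50 from Hill fits of concentration-response data; tetraoctylammonium bromide positive control.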
A short description of experiment [3]: Cell Viability - LYMP2-012 (AID 982).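 Note: cellular ATP by luciferase luminescence where a drop means cytotoxicity; cells exposed to compound for one day before reading; 0% = DMSO only and full loss = 92 µM tetraoctylammonium bromide; nearly all actives have a fitted effect of over 55% in size.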
The nature of experiment [4]: Cell Viability - LYMP2-014 (AID 983).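 Note: plate controls were DMSO only for no effect and 92 µM tetraoctylammonium bromide for full effect; nearly all actives have a fitted effect of over 50% in size.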 In short, it runs like this:
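LYMP2-014 human lymphoblastoid cells, 2500/well, treated 24 h at 37 C in complete medium; viability by CellTiter-Glo ATP luminescence after 30 min at room temperature. AC50 from Hill fits of qHTS concentration-response; tetraoctylammonium bromide positive control.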

Experiment [5] in a line: Cell Viability - LYMP2-016 (AID 984). Note: % is set by controls: 0 for no effect and ±100 for the full control effect; nearly all actives have a fitted effect of over 55% in size. In short, it runs like this: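 Acute toxicity in a Coriell human lymphoblastoid line is scored as loss of intracellular ATP over 24 h of treatment in complete medium. CellTiter-Glo signal is fitted across concentrations with the Hill equation to give AC50.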
Experiment [6] is described as follows: Cell Viability - LYMP2-020 (AID 986).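 Note: plate controls were DMSO only for no effect and tetraoctylammonium bromide at 92 µM for full effect; nearly all actives have a fitted effect of over 55% in size.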 In short, it runs like this: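 Human lymphoblastoid LYMP2-020 cells (2500/well) preincubated 5 h at 37 C, then treated 24 h at 37 C. Viability measured as intracellular ATP by CellTiter-Glo luminescence after 30 min at room temperature; AC50 from Hill fits.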
Experiment [7] can be described thus: Cell Viability - LYMP2-022 (AID 987). An outline of the steps:
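LYMP2-022 lymphoblastoid cells (2500/well, complete medium) were treated with compounds for 24 hours at 37 C; intracellular ATP was then read by CellTiter-Glo luminescence after 30 min at room temperature. AC50 values were derived from Hill-equation fits.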

Experiment [8] in a line: Cell Viability - LYMP2-024 (AID 988).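 Note: plate controls were DMSO only for no effect and 92 µM tetraoctylammonium bromide for full effect; nearly all actives have a fitted effect of over 60% in size.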 An outline of the steps: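 Human lymphoblastoid LYMP2-024 cells (2500/well) rested 5 hr, then treated with compound for 24 hr at 37 C in complete medium. Viability was measured as intracellular ATP by CellTiter-Glo luminescence. AC50 values came from Hill-equation fits.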
Experiment [9] in a line: Cell Viability - LYMP2-026 (AID 989). Note: % is set by controls: 0 for no effect and ±100 for the full control effect; nearly all actives have a fitted effect of over 50% in size. An outline of the steps: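 Human lymphoblastoid LYMP2-026 cells, 2500/well, exposed to compound 24 h at 37 C in complete medium. Viability as intracellular ATP by CellTiter-Glo luminescence; AC50 from Hill fits of qHTS concentration-response.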
The nature of experiment [10]: Cell Viability - LYMP1-002 - Assay at 24 hr (AID 993). Note: % is set by controls: 0 for no effect and ±100 for the full control effect. An outline of the steps:
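Human lymphoblastoid LYMP1-002 cells (2500/well) treated 24 h at 37 °C; viability as intracellular ATP by CellTiter-Glo luminescence. Tetraoctylammonium bromide as positive control; AC50 from Hill-equation fits of qHTS concentration-response.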

Experiment [11] is described as follows: Cell Viability - LYMP1-002 - Assay at 40 hr (AID 994).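 Note: 0% = DMSO only and full inhibition = 92 µM tetraoctylammonium bromide; nearly all actives have a fitted effect of over 60% in size.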 An outline of the steps: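 LYMP1-002 human lymphoblastoid cells (2500/well, complete medium) were treated with compounds for 40 hr at 37 C. Intracellular ATP was measured by CellTiter-Glo luminescence, and AC50 values came from Hill-equation fits of concentration-response data; tetraoctylammonium bromide was the positive control.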

The target of experiment [12] is Alpha-galactosidase A (Homo sapiens) (UniProt P06280). As to the kind of experiment: Counterscreen for Glucocerebrosidase Inhibitors: qHTS Assay for Human alpha-Galactosidase at pH 4.5 (AID 992). Note: 0% is about no effect. In short, it runs like this:
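Concentration-response curves (0.7 nM to 77 uM final) were modeled with the Hill equation to give AC50. Reactions: 2 nM enzyme, 80 uM fluorogenic alpha-galactoside, pH 4.5 citric acid buffer, 20 min, room temperature.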
Background: Counterscreens check selectivity or assay interference.

Experiment [13] addresses alpha-glucosidase (Oryza sativa, rice) (UniProt Q653V4). Briefly: Counterscreen for Glucocerebrosidase Inhibitors: qHTS Assay for Rice alpha-Glucosidase at pH 5.0 (AID 997).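 Note: 0% = full activity with enzyme and -100% = basal without enzyme.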 An outline of the steps:
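Rice alpha-glucosidase (4 nM final) with 400 uM 4-methylumbelliferyl-alpha-D-glucopyranoside in citrate buffer pH 5.0, 20 min at room temperature, stopped at pH 10; fluorescence 365/440 nm, compounds 0.7 nM–77 uM, AC50 from Hill fits.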

The target of experiment [14] is Alpha-galactosidase (Coffea arabica) (UniProt Q42656). As to the kind of experiment: Counterscreen for Glucocerebrosidase Inhibitors: qHTS Assay for Coffee Bean alpha-Galactosidase at pH 5.9 (AID 998).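 Note: plate controls were uninhibited enzyme for no effect and no-enzyme basal signal for full effect.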 An outline of the steps: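 Compounds were titrated from 0.7 nM to 77 uM against green coffee bean alpha-galactosidase (2 nM) using 80 uM fluorogenic 4-methylumbelliferyl substrate. After 20 min at room temperature, reactions were stopped at pH 10 and read by fluorescence.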
Sequence of Alpha-galactosidase (Coffea arabica) (Q42656 whole entry, looked up): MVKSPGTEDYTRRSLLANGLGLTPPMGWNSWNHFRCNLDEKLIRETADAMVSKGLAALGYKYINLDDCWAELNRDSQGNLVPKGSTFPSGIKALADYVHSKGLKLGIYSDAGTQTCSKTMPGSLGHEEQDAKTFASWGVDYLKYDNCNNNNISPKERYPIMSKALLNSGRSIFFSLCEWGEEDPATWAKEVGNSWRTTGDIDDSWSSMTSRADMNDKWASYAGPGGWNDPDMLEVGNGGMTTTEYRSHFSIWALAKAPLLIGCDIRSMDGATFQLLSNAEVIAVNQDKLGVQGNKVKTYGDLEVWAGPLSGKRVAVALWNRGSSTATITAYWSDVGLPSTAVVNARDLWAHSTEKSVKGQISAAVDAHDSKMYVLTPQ

The nature of experiment [15]: Validation of Assay for Modulators of Lamin A Splicing (AID 1459; active = well fitted curve in the direction sought with a large enough effect in the signal ratio; the % refers to the signal ratio;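 note: cells exposed to compound for two days before reading; 0% is about no effect; ratio rise marks activators and ratio drop marks inhibitors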). In short, it runs like this:
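Splicing correction is reported by an EGFP-containing lamin A minigene in stably transfected S3 HeLa cells, while DsRed2 controls for viability and nonspecific signal. Cells are exposed to compounds for 48 hrs before the GFP over RFP ratio is taken.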

The target in experiment [16] is DNA repair nuclease/redox regulator APEX1 (Homo sapiens) (UniProt P27695). As to the kind of experiment: qHTS Validation Assay for Inhibitors of the Human Apurinic/apyrimidinic Endonuclease 1 (APE1) (AID 1705;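 note: TAMRA fluorescence gain over two minutes as APE1 cuts a quenched THF abasic duplex; % is set by controls: 0 for no effect and ±100 for the full control effect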). An outline of the steps: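 Endonuclease activity of human APE1 is followed as dequenching when the enzyme incises a tetrahydrofuran abasic site in a short duplex labelled 5'-TAMRA/3'-BHQ-2 (50 nM final), after 15 min enzyme–compound preincubation at room temperature.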
Sequence of DNA repair nuclease/redox regulator APEX1 (Homo sapiens) (P27695 whole entry, looked up): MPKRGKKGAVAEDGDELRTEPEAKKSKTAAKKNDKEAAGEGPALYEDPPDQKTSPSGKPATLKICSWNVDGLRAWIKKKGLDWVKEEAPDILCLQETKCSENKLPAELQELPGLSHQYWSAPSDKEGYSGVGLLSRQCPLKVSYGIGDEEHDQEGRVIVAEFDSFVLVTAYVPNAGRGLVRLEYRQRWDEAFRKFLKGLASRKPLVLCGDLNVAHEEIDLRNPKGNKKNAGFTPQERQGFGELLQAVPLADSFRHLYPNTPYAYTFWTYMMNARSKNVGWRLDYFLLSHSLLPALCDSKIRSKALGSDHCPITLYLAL
On the technique in general: In qHTS, concentration-response curves come from the screen itself.

Experiment [17] can be described thus: Counterscreen for APE1 Inhibitors: Fluorescent Dye Displacement Validation Assay (AID 1707).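 Note: plate controls were ThO with dsDNA and no compound for no effect and ThO without dsDNA for full effect.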 In short, it runs like this:
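Assay buffer: Tris-HCl pH7.5 with 50mM NaCl, 2 mM MgCl2, 0.01% Tween-20. Dye 250 nM, duplex 50 nM final. Readout: decrease in ThO endpoint fluorescence, 480 nm excitation, 540 nm emission.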

In experiment [18] the target is Endonuclease 4 (Escherichia coli (strain K12)) (UniProt P0A6C1). As to the kind of experiment: Counterscreen for APE1 Inhibitors: qHTS Validation Assay for Inhibitors of Endonuclease IV (AID 1708). For activity change, negative = inhibition: % is set by controls: 0 for no effect and ±100 for the full control effect. Note: potency is the fitted concentration of half-maximal effect. An outline of the steps: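 qHTS concentration-response format; LOPAC1280 tested under APE1-screen conditions. 2 nM enzyme, 15 min compound preincubation at RT, then 50 nM TAMRA/BHQ-2 abasic substrate; kinetic fluorescence read, three reads at 60 s intervals.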

A short description of experiment [19]: qHTS Assay for Lipid Storage Modulators (AID 1519; calls by dose curve; for activity change, negative = inhibition: % is set by controls: 0 for no effect and ±100 for the full control effect). The note with it: Drosophila S3 cells, BODIPY lipid droplet/cell ratio, laser cytometry, cells loaded with oleic acid. An outline of the steps: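 Cells seeded at 5,000 per well were treated with compounds over a concentration series and loaded with oleic acid (400 uM, as added). Lipid droplet fluorescence (488 nm excitation, 500-530 nm channel) was read by laser-scanning cytometry and normalized to 20 uM Triacsin C.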

A short description of experiment [20]: qHTS for differential inhibitors of proliferation of Plasmodium falciparum line 7G8 (AID 1815).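 Note: potency is the fitted concentration of half-maximal effect; parasite growth measured after three days of incubation.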

Sequence of Alpha-galactosidase A (Homo sapiens) (P06280 whole entry, looked up): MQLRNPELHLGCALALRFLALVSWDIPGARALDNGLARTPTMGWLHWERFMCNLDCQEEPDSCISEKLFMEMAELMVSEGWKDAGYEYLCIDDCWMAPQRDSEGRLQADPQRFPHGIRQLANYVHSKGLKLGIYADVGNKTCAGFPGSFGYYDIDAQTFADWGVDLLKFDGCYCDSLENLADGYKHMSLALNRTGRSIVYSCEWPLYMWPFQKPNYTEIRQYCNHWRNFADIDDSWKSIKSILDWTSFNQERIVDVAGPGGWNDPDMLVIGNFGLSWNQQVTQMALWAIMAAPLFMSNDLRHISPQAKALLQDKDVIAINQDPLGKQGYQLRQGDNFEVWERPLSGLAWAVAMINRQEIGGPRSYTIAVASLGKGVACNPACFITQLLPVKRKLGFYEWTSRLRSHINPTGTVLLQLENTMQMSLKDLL

`CCCCC(CC)COC(=O)c1ccccc1C(=O)OCC(CC)CCCC` (stereo not drawn): the Potency entry in [1], in [2], in experiment [3], in experiment [4], in experiment [5] and in [6] was “inactive” in each case. The Potency entry in experiment [7], in [8], in experiment [9], in experiment [10] and in experiment [11] was “inactive” throughout.

Take `CCCN1CCC[C@H](c2cccc(O)c2)C1`: the compound was called inactive in [12], in [13], in experiment [14] and in experiment [15]. For the same compound, the Potency entry in [16], in experiment [17] and in [18] was “inactive” each time.

Regarding `CN[C@@H]1C[C@@H](c2ccc(Cl)c(Cl)c2)c2ccccc21`, the compound was called inactive in experiment [12], in [13] and in experiment [14]. Further, the Potency result in experiment [16], in experiment [17] and in experiment [18] was “inactive” in each case.

With `COC(=O)[C@@H](N)CCCN=C(N)N[N+](=O)[O-]`, the activity change, negative = inhibition in experiment [19] (at 57.5 µM (top of the series)) is -4.08% (inactive). For the same compound, the results for the max response in experiment [19] (measured here: cell count channel max response) and in experiment [19] (measured here: lipid channel max response) were -4.51% and -8.77%, respectively.

In the case of `C#CCOC(=O)C1=CCCN(C)C1`, the compound was called inactive in [12], in experiment [13], in [14] and in [15]. Also, the Potency entry in [16] and in experiment [17] was “inactive” in each case.

For the compound `Clc1ccc(C(c2ccc(Cl)cc2)n2cc[n+](CC(OCc3ccc(Cl)cc3Cl)c3ccc(Cl)cc3Cl)c2)cc1` (stereo not drawn), the Potency result in experiment [16] and in experiment [17] was “inactive” each time. For the same compound, the Potency was 31.6 µM (active) in experiment [18] and 7.94 µM (active) in [20].

Take `CC(=O)Oc1ccccc1C(=O)O`: the result in experiment [14] was inactive.

Consider `CC#C[C@]1(O)CC[C@H]2[C@@H]3CCC4=CC(=O)CCC4=C3[C@H](c3ccc(N(C)C)cc3)C[C@@]21C`, for which, in experiment [14], the outcome was inactive.

Regarding `C[C@]12C[C@H](O)[C@H]3[C@@H](CCC4=CC(=O)CC[C@@]43C)[C@@H]1CC[C@@H]2C(=O)CO`, in experiment [14], the call was inactive.

Regarding `CCn1cc(C(=O)O)c(=O)c2cc3c(cc21)OCO3`, the call in experiment [14] was inactive.

In the case of `C1CCC(NC2CCCCC2)CC1`, the Potency result in experiment [1], in experiment [2], in [3], in experiment [4], in experiment [5] and in [6] was “inactive” throughout. Besides, the Potency entry in experiment [7], in [8], in experiment [9], in experiment [10] and in experiment [11] was “inactive” each time.

For `CCCCCCCCc1ccc(O)cc1`, the Potency entry in experiment [1], in experiment [2], in [3], in experiment [4], in [5] and in experiment [6] was “inactive” throughout. Besides, the Potency result in [7], in [8], in experiment [9], in experiment [10] and in [11] was “inactive” throughout.

As to `Cc1cccc(C#Cc2ccccc2)n1`, the compound was called inactive in experiment [14].

Consider `CCN(CC)CCNC(=O)c1ccc(NC(C)=O)cc1`, for which the result in experiment [14] was inactive.

Consider `CC(C)c1ccc2c(c1)c(SC(C)(C)C)c(CC(C)(C)C(=O)O)n2Cc1ccc(Cl)cc1`, for which the result in experiment [14] was inactive.

Regarding `C=CC(=O)NCNC(=O)C=C`, the Potency result in experiment [1], in experiment [2], in [3], in experiment [4], in [5] and in experiment [6] was “inactive” in each case. Also, the Potency result in experiment [7], in [8], in experiment [9], in experiment [10] and in [11] was “inactive” in each case.

As for `CCOP(=O)(NC(C)C)Oc1ccc(SC)c(C)c1` (stereo not drawn), the Potency result in [1], in [2], in [3], in experiment [4], in experiment [5] and in [6] was “inactive” throughout. The Potency result in experiment [7], in experiment [8], in experiment [9], in experiment [10] and in [11] was “inactive” throughout.
